An excerpt weighted towards active compounds, which were near 14% of everything screened.
USP8 block: inhibitors of human USP8 deubiquitinase. AID 1645853, 2021. Ubiquitin carboxyl-terminal hydrolase 8 (Homo sapiens), P40818. actives 4.2% (n = 47,000). purified USP8, Ub-rhodamine cleavage fluorescence, 30 min. inhibition, % at 20 µM
USP17 block: inhibitors of human USP17 deubiquitinase. Ubiquitin carboxyl-terminal hydrolase 17-like protein 5 (Homo sapiens), A8MUK1. purified USP17, Ub-rhodamine cleavage fluorescence, 3 h. inhibition, % at 50 µM. actives 6.5% (n = 47,000)
Target sequence (A8MUK1 whole entry, looked up): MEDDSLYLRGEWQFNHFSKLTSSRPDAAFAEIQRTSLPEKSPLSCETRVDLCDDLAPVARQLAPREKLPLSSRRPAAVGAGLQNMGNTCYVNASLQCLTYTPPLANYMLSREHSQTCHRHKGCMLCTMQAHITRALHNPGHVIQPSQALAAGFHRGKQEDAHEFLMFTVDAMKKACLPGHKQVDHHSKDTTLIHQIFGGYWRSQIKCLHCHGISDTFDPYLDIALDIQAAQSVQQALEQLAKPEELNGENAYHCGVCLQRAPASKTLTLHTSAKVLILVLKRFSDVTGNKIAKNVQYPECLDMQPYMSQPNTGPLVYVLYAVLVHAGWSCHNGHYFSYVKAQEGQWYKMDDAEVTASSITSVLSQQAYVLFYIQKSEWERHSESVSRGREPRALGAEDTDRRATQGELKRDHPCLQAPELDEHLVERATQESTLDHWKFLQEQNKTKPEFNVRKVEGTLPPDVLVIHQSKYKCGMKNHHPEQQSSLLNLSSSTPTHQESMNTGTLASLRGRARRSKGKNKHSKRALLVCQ
USP30 inh: inhibitors of human USP30 deubiquitinase | Ubiquitin carboxyl-terminal hydrolase 30 (Homo sapiens), Q70CQ3 | purified USP30, Ub-rhodamine cleavage fluorescence | inhibition, % at 25 µM | actives 5.3% (n = 47,000)
USP28 block: inhibitors of human USP28 deubiquitinase; Ubiquitin carboxyl-terminal hydrolase 28 (Homo sapiens), Q96RU2; purified USP28, Ub-rhodamine cleavage fluorescence, 30 min; inhibition, % at 25 µM; actives 3% (n = 47,000); AID 1645857, 2021
The depositor's hits bear a star; i = inactive; . = not tested or not shown. Rule as the data show it: active = inhibition above about 30%; inactive = the rest.

SMILES | USP8 block | USP17 block | USP30 inh | USP28 block
O=C(NCCC1=CCCCC1)c1cc(OCc2ccccc2)nc2ccccc12 | -90 | -42 | -42 | -21
CC(=O)Nc1ccc(NC(=O)c2sccc2Oc2ccc([N+](=O)[O-])cc2)cc1 | -37 | 1 | 12 | 0
c1ccc(-c2cc(-c3nnc4c5ccccc5cnn34)[nH]n2)cc1 | 1 | 47* | 7 | -7
O=C(Cn1c(=O)n(CC2CCC(C(=O)NC3CCCC3)CC2)c(=O)c2ccccc21)NCCC1=CCCCC1 (stereo not given) | 24 | 50* | 40* | 2
Cc1cccc(N2C(=O)/C(=C\c3ccc4c(c3)OCO4)c3ccccc3C2=O)c1 | 76* | 42* | -14 | 8
CCc1ccccc1NC(=O)COc1ccc(Nc2ccccc2)cc1 | 35* | 46* | 39* | 22
Cc1ccc(-n2nnc(-c3noc(-c4ccncc4)n3)c2C)cc1 | 8 | 21 | 10 | 4
Nc1nc(-c2ccc3c(c2)NC(=O)CO3)cs1 | -40 | -1 | 9 | 9
COCCn1cnc2c(-c3ccccc3)cn(CC(=O)NC3CCCC3)c2c1=O | 3 | 9 | 16 | 6
CCOc1ccc(NC(=O)C2CCN(S(=O)(=O)c3cccnc3)CC2)cc1 | 16 | 19 | -34 | 3
O=S(=O)(c1ccc2c(c1)OCCO2)N(Cc1ccccc1)Cc1nnc(-c2ccccc2)o1 | 15 | . | 74* | 23
Cc1nc2cc(N3CC(C(=O)Nc4ccccc4)CC3=O)ccc2o1 (stereo not given) | 0 | 5 | 13 | 0
COCCn1ccc2ccn(Cc3nc(-c4cccnc4)no3)c(=O)c21 | 56* | 26 | -170 | -20
COc1ccc(-c2[nH]c3ccccc3c2SCCNC(=O)c2ccc(S(=O)(=O)N3CCCCC3)cc2)cc1 | 0 | -1 | 20 | 12
Cc1cc(C2CCCN2S(=O)(=O)c2ccc(F)cc2)no1 (stereo not given) | -24 | 3 | 6 | 0
COc1cccc(-c2noc(NCc3ccc4c(c3)OCO4)n2)c1OC | -17 | -4 | -8 | 15
CN(C1CCCCC1)C1CCN(C(=O)c2cc(-c3cccnc3)n[nH]2)CC1 | 7 | 2 | -8 | -6
COc1ccccc1-c1noc(Cn2cnc3c(nnn3Cc3ccc(F)cc3)c2=O)n1 | -8 | -4 | 15 | 3
COC(=O)Cc1sc(-c2ccccn2)nc1-c1ccccc1 | 3 | -7 | 12 | 6
CCc1cc2c3c([nH]c2cc1S(=O)(=O)NCc1cccc(OC)c1)CCCC3=O | 0 | -8 | 0 | 16
COc1cccc(C(=O)Nc2ccccc2C(=O)NCCc2ccccc2)c1 | -2 | 29 | 49* | 13
Cc1ccc(C(=O)N2CCc3cc(-c4csc(NC(=O)Cn5nnc6ccccc65)n4)ccc32)cc1 | 57* | 43* | 8 | 23
Cc1ncc(-c2ccccn2)c(-c2ccc(CNC(=O)CCN3CCOCC3)cc2)n1 | 12 | 4 | -10 | -1
COc1ccc(-c2nc3ncccc3o2)cc1NC(=O)COc1ccccc1Cl | -4 | 0 | -5 | -3
Cc1ccc(C(=O)N2CCC3(CC2)CC2(CO3)Nc3ccccc3-n3cccc32)cn1 (stereo not given) | 67* | 29 | -184 | -42
SMILES | USP8 block | USP17 block | USP30 inh | USP28 block
CN1CCC(N(C)S(=O)(=O)c2ccc(NC(=O)c3cccc(OCc4ccccc4)c3)cc2)CC1 | -8 | -4 | 0 | 52*
Cc1ccccc1-c1nc(CN(C)S(=O)(=O)c2ccccc2)c(C)o1 | 6 | 19 | 56* | 22
Cc1ccc(NC(=O)Cc2nnc(SCC(=O)N3CCOCC3)n2C)cc1Cl | 3 | -6 | -9 | -4
Cc1nc2ccccn2c(=O)c1NC(=O)COc1ccc(Cl)cc1 | -1 | -4 | 14 | -8
O=c1c2ccccc2c(-c2nc(-c3cccnc3)no2)cn1-c1cccc(F)c1 | 24 | 9 | 13 | 2
Cc1cc(-c2cnc(N3CCCCC3)nc2C2CCN(c3cnccn3)CC2)on1 | 6 | 17 | 34* | 8
COCCn1ccc2nc(C)c(C(=O)Nc3ccc4c(c3)OCCO4)cc2c1=O | 1 | 51* | 36* | 1
CCOC(=O)N1CCN(c2nccn3nc(-c4ccc(Cl)cc4)cc23)CC1 | 8 | 12 | -55 | -8
O=C(Nc1ccc(C(F)(F)F)cc1)C1CC(=O)N(c2ccc3c(c2)OCCO3)C1 (stereo not given) | 25 | 35* | 34* | 19
Cc1cccc(OCC(=O)Nc2ccc3c(c2)NC(=O)CO3)c1 | 0 | 41* | 12 | 4
O=C(Nc1cc(F)c2nc(N3CCCC3)ccc2c1)c1ccco1 | 70* | 56* | -138 | 0
O=S(=O)(NCc1ccccc1C(F)(F)F)c1c[nH]c2ncccc12 | 10 | 2 | 2 | -6
Cc1ccc([N+](=O)[O-])cc1S(=O)(=O)Nc1cc2sc(=O)oc2c2ccccc12 | 89* | 67* | -10 | 61*
COc1ccc(OC)c(C(=O)CSc2nc3nc(C)c(Br)cc3[nH]2)c1 | -9 | 50* | -20 | 0
Cc1cc(N2CCCCC2)nc2ccc(NC(=O)c3ccncc3)cc12 | -9 | -7 | -33 | 38*
COc1ccc(Nc2nc(NCc3ccccc3)nc3c2cnn3C)cc1 | 0 | 32* | 28 | -1
O=C(CSc1nnc(Cn2cnc3ccccc32)o1)Nc1ccc([N+](=O)[O-])cc1 | -70 | 63* | 25 | 12
O=C(c1ccco1)N(c1ccc(Oc2ccccc2)cc1)c1nc2ccccc2s1 | 7 | 45* | 16 | 0
CC(C)(C)OC(=O)N1CCC[C@]2(CCC(=O)N2)[C@H]1c1ccc(F)cc1 | 25 | 12 | 31* | 14
CNc1nc(C2CCCN(C(=O)C3(c4ccccc4)CCOCC3)C2)nc2c1CCN(C)C2 (stereo not given) | 1 | -4 | -13 | -3
Cc1c(C(=O)NC2CC2)nnn1-c1cccc2c1CCN(Cc1ccncc1)C2 | -10 | -18 | . | .
COc1ccc2cc3c(nc2c1)OC(=O)N(Cc1ccccc1)C3 | 32* | 29 | 39* | 23
O=C1NC2(CCN(S(=O)(=O)c3ccc(F)cc3F)CC2)Nc2ccccc21 | 8 | 0 | 22 | 12
COc1cccc(N2CCN(C(=O)CCNS(=O)(=O)c3ccc4c(c3)CCC(=O)N4)CC2)c1 | 10 | 58* | -1 | 1
CCN(C(=O)CSCc1nc(-c2cccc(F)c2)no1)c1ccccc1 | -23 | 16 | 15 | 8
O=C(Oc1ccc(Cl)c2ccccc12)c1ccc(N2CCCC2=O)cc1 | 16 | 12 | 26 | 8
Cc1nccc(C(=O)N2CCCC(Cc3ccc4[nH]ncc4c3)CC2)n1 (stereo not given) | 2 | 4 | . | .
